Screens: PubChem BioAssay, ICCB-Longwood Screening Facility, Harvard Medical School
This is a sample that favours compounds with a hit; in the whole collection about 1.4% have one here.
Mtb MenB inh – M. tuberculosis MenB inhibitors, primary screen, biochemical, absorbance | MenB enzyme assay, absorbance read-out | inhibition, % (no concentration beside the values) | 100,000 tested, 0.43% active; in the data active = inhibition above about 21%, passing the limit was not always enough
Polio RdRp inh – poliovirus RdRp elongation inhibitors, primary screen, biochemical, fluorescence polarization, total intensity; poliovirus polymerase elongation; active compounds read low; Genome polyprotein (Poliovirus type 1 (strain Mahoney)), P03300; % elongation, % (compound at 16.7 µg/mL); 150,000 tested, 0.66% active; in the data active = % elongation below about 90%
AID504770 – growth inhibition of E. coli YBA685, primary screen, V. cholerae RctB inhibitors; E. coli YBA685 rctB-dependent plasmid, OD600 growth, 3 h; active compounds read low; z-score (test concentration not listed); 130,000 tested, 0.27% active; AID 504770, 2011; in the data active = z-score below about -2, passing the limit was not always enough
Mtb MbtI inh – MbtI salicylate synthase inhibitors, primary screen, biochemical, fluorescence intensity | P9WFX0 | purified MbtI enzyme, fluorescence intensity read-out | inhibition, % (concentration not given with the values) | 100,000 tested, 0.89% active | AID 493033, 2011; in the data active = inhibition mostly above about 56%, no sharp cut-off; inactive = mostly below about 77%
Target sequence (P9WFX0 whole entry, looked up): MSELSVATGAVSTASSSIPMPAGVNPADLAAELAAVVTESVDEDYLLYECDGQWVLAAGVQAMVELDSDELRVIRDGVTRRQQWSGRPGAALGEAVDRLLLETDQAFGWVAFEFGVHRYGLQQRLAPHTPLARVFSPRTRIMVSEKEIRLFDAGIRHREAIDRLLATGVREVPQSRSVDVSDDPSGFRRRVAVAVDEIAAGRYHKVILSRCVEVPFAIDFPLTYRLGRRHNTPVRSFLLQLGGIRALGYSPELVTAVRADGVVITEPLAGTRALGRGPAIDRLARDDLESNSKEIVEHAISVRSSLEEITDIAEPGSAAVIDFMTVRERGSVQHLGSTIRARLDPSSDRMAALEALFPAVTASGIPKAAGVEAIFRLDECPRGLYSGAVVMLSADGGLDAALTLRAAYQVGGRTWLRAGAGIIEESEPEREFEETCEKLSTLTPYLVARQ
* = called active by the depositor.

For O=C(Sc1nnnn1-c1ccccc1)c1cccc(Cl)c1 the results were AID504770 0.2.
`CCOc1cc2c(cc1OCC)C1C(C(=O)NCCC(C)C)c3ccccc3C(=O)N1CC2` (stereo not given) gave Mtb MenB inh -12, Polio RdRp inh 102, AID504770 -2.9* and Mtb MbtI inh 13.
`O=C(NC1(O)C(=O)c2ccccc2C1=O)c1cnn(-c2ccccc2)c1C(F)(F)F` gave Mtb MenB inh -2, Polio RdRp inh 48*, AID504770 -1.4 and Mtb MbtI inh -11.
For Cc1ccc(NC(=O)CSc2nc(=O)n(Cc3ccco3)c3c2CCC3)cc1F the results were Polio RdRp inh 76*.
Screening O=C(NCc1ccccc1)N1CCN(C(c2ccc(F)cc2)c2ccc(F)cc2)CC1 returned Mtb MenB inh -12, Polio RdRp inh 103, AID504770 -2.9* and Mtb MbtI inh -8.
For Cc1ccc2[nH]c(=S)oc2c1 the results were Mtb MenB inh -28, Polio RdRp inh 99, AID504770 0.45 and Mtb MbtI inh 61*.
CCN1C(=O)C2CC(C)=C(C)CC2C1=O (stereo not given) was read as Mtb MenB inh -9, Polio RdRp inh 97, AID504770 -0.8 and Mtb MbtI inh -3.
Cc1ccc(C(=O)CCC(=O)O)s1 was read as Mtb MenB inh -33, Polio RdRp inh 104, AID504770 -3.3* and Mtb MbtI inh 23.
c1ccc(OCCSc2nc3ccccc3[nH]2)cc1 was read as Mtb MenB inh -1, Polio RdRp inh 101, AID504770 0.25 and Mtb MbtI inh -1.
`S=C(c1cccs1)N1CCCC1` gave Mtb MenB inh -4, Polio RdRp inh 101 and AID504770 0.8.
Screening O=c1c(Cl)c(Cl)cnn1-c1ccc(C(F)(F)F)cn1 returned Mtb MenB inh -31, Polio RdRp inh 88*, AID504770 1.9 and Mtb MbtI inh 20.
`O=S1OCC(COc2cccc3ccccc23)O1` (stereo not given) gave Mtb MenB inh -12, Polio RdRp inh 76* and AID504770 -0.85.
COc1ccc(CNC(=O)Nc2cn(CC(C)C)c(=O)c3ccccc23)cc1 was read as Polio RdRp inh 60*.
For Cc1nnsc1C(=O)NCCc1c[nH]c2ccccc12 the results were AID504770 0.05.
Screening CC(O)c1nc2ccccc2s1 (stereo not given) returned Mtb MenB inh -23, Polio RdRp inh 100, AID504770 -0.55 and Mtb MbtI inh 9.
Screening CCOC(=O)CSc1ncnc2sc3c(c12)CCCC3 returned AID504770 -2.
`Cn1c(CNC(=O)C2CCCCC2)cc2cc(Cl)ccc21` gave Mtb MenB inh 23*, Polio RdRp inh 104 and AID504770 -0.35.
Screening O=C(COc1ccc2ccccc2c1Br)NC1CCCCC1 returned Mtb MenB inh -1, Polio RdRp inh 104 and AID504770 -0.3.
Screening O=C1C(Sc2ccccc2)=C/C(=N/S(=O)(=O)c2cccs2)c2ccccc21 returned Mtb MenB inh -5, Polio RdRp inh 92, AID504770 0.05 and Mtb MbtI inh 92.
For Cc1ccc(C(=O)Nc2ccccc2C)cc1 the results were Mtb MenB inh 11, Polio RdRp inh 100, AID504770 -0.65 and Mtb MbtI inh 5.
Screening O=C1C=CC(=O)N1c1ccccc1Br returned Polio RdRp inh 104, AID504770 -3.3* and Mtb MbtI inh 99*.
Screening N#Cc1ccc(C(=O)N2CCCSC2=NCc2ccccc2)cc1 returned Mtb MenB inh -17, Polio RdRp inh 101, AID504770 0.4 and Mtb MbtI inh -13.
Cc1nnc(Nc2ccccc2)c2c1nnn2Cc1ccccc1Cl was read as Mtb MenB inh 11, Polio RdRp inh 101, AID504770 0.1 and Mtb MbtI inh -1.
For O=C1C=C/C(=N/N(Cc2ccccc2)c2ccccc2)O1 the results were Mtb MenB inh 1, Polio RdRp inh 101, AID504770 -0.7 and Mtb MbtI inh 90*.
COc1ccccc1NS(=O)(=O)c1ccc2oc(=S)n(CN3CCCC3)c2c1 was read as Mtb MenB inh -12, Polio RdRp inh 103, AID504770 -0.75 and Mtb MbtI inh 13.
For O=C(NCCc1ccco1)c1cn(-c2ccc(F)cc2)nn1 the results were Mtb MenB inh 13, Polio RdRp inh 102, AID504770 0.8 and Mtb MbtI inh 4.
Screening FC(F)(F)c1cccc(N2CCN(C(=S)Nc3ccc4c(c3)OCO4)CC2)c1 returned Mtb MenB inh -35, Polio RdRp inh 99, AID504770 0.95 and Mtb MbtI inh 3.
For O=C1NC(=O)C(C(c2ccccc2)c2ccccc2)C(=O)N1 the results were Mtb MenB inh 32*, Polio RdRp inh 99, AID504770 1.1 and Mtb MbtI inh 1.
COC(=O)C1C(=O)NC(S)=C(C#N)C1c1ccccc1Cl (stereo not given) was read as Mtb MenB inh -12, Polio RdRp inh 106, AID504770 -0.25 and Mtb MbtI inh 87*.
For CC(=O)Nc1c(C(=O)c2ccc(F)cc2)oc2ccccc12 the results were Mtb MenB inh 64*, Polio RdRp inh 100, AID504770 2.5 and Mtb MbtI inh 1.
`O=C(COc1ccccc1F)Nc1ccccc1O` gave Polio RdRp inh 104, AID504770 -0.15 and Mtb MbtI inh 1.
`Cn1nc(-c2ccc(C(C)(C)C)cc2)cc1N` gave AID504770 -0.65.
For O=C1CSC(=Nc2cccc3ccccc23)N1 the results were Mtb MenB inh -17, Polio RdRp inh 102, AID504770 -0.9 and Mtb MbtI inh -13.
For O=C(NCCSc1nnnn1-c1ccccc1)c1ccccc1 the results were Mtb MenB inh -13, Polio RdRp inh 103, AID504770 0.25 and Mtb MbtI inh -5.
CC(c1ccccc1)N1CCC(c2nc3ccccc3[nH]2)CC1 (stereo not given) was read as Mtb MenB inh 6, Polio RdRp inh 102, AID504770 1.8 and Mtb MbtI inh -3.
Screening O=S(N=C(c1ccccc1)c1ccccc1)c1ccccc1 (stereo not given) returned Mtb MenB inh -21, Polio RdRp inh 101, AID504770 -0.75 and Mtb MbtI inh 68*.
`CC(C)(C)c1ccc(O)c(N)c1` gave Mtb MenB inh -23, Polio RdRp inh 98, AID504770 -0.05 and Mtb MbtI inh 99*.
Screening COc1ccc(C2C(=O)c3ccccc3C2=O)cc1 returned Mtb MenB inh 5, Polio RdRp inh 100, AID504770 -0.5 and Mtb MbtI inh 3.
Cc1c(C(=O)NC(=S)Nc2ccc(Br)cn2)oc2ccccc12 was read as Mtb MenB inh -10, Polio RdRp inh 102, AID504770 0.05 and Mtb MbtI inh 3.
`Cn1cc(NC(=O)NCCc2ccsc2)c2ccccc2c1=O` gave Mtb MenB inh -5, Polio RdRp inh 57*, AID504770 0.45 and Mtb MbtI inh -7.
Cc1cc(C(=O)COC(=O)c2ccc3c(=O)n4c(nc3c2)CCCCC4)c(C)n1C1CC1 was read as Mtb MenB inh 0, Polio RdRp inh 105, AID504770 -0.15 and Mtb MbtI inh 15.
Cc1ccc(C)c(N2CCN(C(=O)Nc3cn(CC(C)C)c(=O)c4ccccc34)CC2)c1 was read as Polio RdRp inh 77*.
Screening Cc1nc2ccccc2n1CC(=O)Nc1cccc(Br)c1 returned Polio RdRp inh 100, AID504770 -0.1 and Mtb MbtI inh 3.
CCOC(=O)c1c(-c2cccs2)csc1NC(=O)COC(=O)c1cc2c(s1)CCC2 was read as Mtb MenB inh -10, Polio RdRp inh 102, AID504770 1 and Mtb MbtI inh -41.
